The panel holds about 83,000 compounds, 20% with a hit somewhere; the sample as a whole holds those more often.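 Single-dose data. Exposure time 48 hours. Values below 10 considered active.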 A number with no mark means an inactive call. Activity calls are given as the source filed them.

Test systems include DU-145 prostate; K-562 leukemia; MALME-3M melanoma; MDA-MB-231 breast; RXF 393 renal; SF-268 CNS; SF-295 CNS; SF-539 CNS; UACC-257 melanoma; M14 melanoma.
Test in all cases: NCI-60 one-dose screen, 48 h (100 = growth as untreated, 0 = no growth, -100 = all killed)
Common to all, as to conditions: 10 µM unless noted

With `CCOC(=O)c1c2c(n3ccc(C)cc13)C(=O)c1ccccc1C2=O`, the growth with DU-145 prostate is 102%; in the assay with K-562 leukemia it was 75.7%; with MALME-3M melanoma, 103%; in the assay on MDA-MB-231 breast, 90.2%; in the assay on RXF 393 renal, 95.6%; in the assay with SF-268 CNS, 96.3%. In addition, the growth with SF-295 CNS was 98.5%; in the assay on SF-539 CNS, 102%; in the assay with UACC-257 melanoma it was 78.2%; in the assay with M14 melanoma, 84.6%.
`Cc1nc2sc(C(=O)Nc3ccccc3)c(N)c2cc1C(=O)c1ccccc1`: the growth with DU-145 prostate is 56.1%; in the assay with K-562 leukemia it was 32.4%; in the assay on MALME-3M melanoma, 68.3%; with MDA-MB-231 breast, 58%; in the assay on RXF 393 renal it was -0.48% (active); in the assay on SF-268 CNS it was 47.8%. Moreover, the growth in the assay on SF-295 CNS was -9.52% (active); in the assay with SF-539 CNS, 33.4%; in the assay on UACC-257 melanoma it was 49.8%; with M14 melanoma, 39.8%.
On to `CCCCCCCCn1ccc2cc(NC(=O)CN3CCN(c4nc(C)cc(Cl)n4)CC3)ccc21`, for which the growth is 101% in the assay with DU-145 prostate; 85.2% with K-562 leukemia; 91.5% with MALME-3M melanoma; 107% with MDA-MB-231 breast; 103% in the assay on RXF 393 renal; 96.3% with SF-268 CNS. The growth is 102% in the assay with SF-295 CNS, 107% in the assay with SF-539 CNS, 114% in the assay on UACC-257 melanoma and 96.1% in the assay with M14 melanoma.
Consider `S=C(Nc1ccc(-c2nc(N3CCOCC3)c3cccn3n2)cc1)Nc1cccnc1`, for which the growth was 18.6% in the assay with DU-145 prostate; 26.2% in the assay on K-562 leukemia; 24.7% in the assay with MALME-3M melanoma; 41.3% with MDA-MB-231 breast; 17.9% in the assay with RXF 393 renal; 53.1% with SF-268 CNS. Further, the growth with SF-295 CNS was 25.6%; in the assay on SF-539 CNS, 10%; in the assay with UACC-257 melanoma it was 50.9%; with M14 melanoma it was 32.1%.
`Cn1c(=O)c2[nH]c(N/N=C/c3ccccc3Br)nc2n(C)c1=O`: the growth with DU-145 prostate was 104%; in the assay with K-562 leukemia it was 87.9%; in the assay on MALME-3M melanoma, 107%; with MDA-MB-231 breast it was 97.8%; in the assay on RXF 393 renal, 121%; in the assay on SF-268 CNS, 104%. Moreover, the growth was 92.2% in the assay with SF-295 CNS, 113% in the assay with SF-539 CNS, 117% with UACC-257 melanoma and 99.9% in the assay with M14 melanoma.
Consider `N#CC1=C(N)Oc2c(sc3c(Br)cccc23)C1c1ccc(F)cc1` (stereo not given), for which the growth in the assay on DU-145 prostate was 24.1%; with K-562 leukemia, 9.02% (active); in the assay on MALME-3M melanoma it was 49.4%; in the assay on MDA-MB-231 breast it was 16.9%; in the assay on RXF 393 renal, -2.88% (active); in the assay with SF-268 CNS it was 25.5%. Besides, the growth in the assay with SF-295 CNS was 5.32% (active); in the assay with SF-539 CNS, -27.1% (active); in the assay on UACC-257 melanoma it was 74.1%; with M14 melanoma it was 9.58% (active).
For the compound `CSc1nnc(-c2cnn3c2NC(c2ccccc2)C3)n1-c1ccc(C(F)(F)F)cc1` (stereo not given), the growth is 85.1% in the assay on DU-145 prostate; 3.03% (active) in the assay on K-562 leukemia; 69.8% with MALME-3M melanoma; 64.8% with MDA-MB-231 breast; 79.1% with RXF 393 renal; 65.1% with SF-268 CNS. Moreover, the growth in the assay on SF-295 CNS was 32%; with SF-539 CNS, 80.3%; in the assay on UACC-257 melanoma, 51.4%; with M14 melanoma, 54.3%.
For `CCOC(=O)C1=NN(c2ccccc2)C(=O)/C1=C\N1C(=O)CC(=O)NC1=S`, the growth with DU-145 prostate was 110%; in the assay on K-562 leukemia, 98.2%; with MALME-3M melanoma it was 97.6%; in the assay with MDA-MB-231 breast, 91.8%; in the assay on RXF 393 renal, 117%; with SF-268 CNS, 93.9%. The growth with SF-295 CNS was 103%; in the assay with SF-539 CNS, 100%; in the assay on UACC-257 melanoma, 105%; in the assay with M14 melanoma, 93.7%.
Turning to `COc1cc2c(c(OC)c1OC)C(=O)CC(c1cccc(NC(=O)c3ccc(Br)cc3)c1)O2` (stereo not given), the growth is 58.7% with DU-145 prostate; 5.9% (active) in the assay with K-562 leukemia; 46.6% with MALME-3M melanoma; 37.3% in the assay on MDA-MB-231 breast; 66.3% in the assay on RXF 393 renal; 57.6% in the assay on SF-268 CNS. In addition, the growth in the assay with SF-295 CNS is 41.8%; in the assay on SF-539 CNS it was 79.1%; in the assay with UACC-257 melanoma, 53.1%; with M14 melanoma, 20%.
As for `O=C(Nn1c2c(sc1=NCc1ccccc1)C(=O)c1ccccc1C2=O)c1cc2ccc1CCc1ccc(cc1)CC2`, the growth is 88.8% in the assay on DU-145 prostate; 48.8% in the assay with K-562 leukemia; 5.52% (active) in the assay with MALME-3M melanoma; 40.4% in the assay on MDA-MB-231 breast; 60.3% in the assay with RXF 393 renal; 58.6% in the assay on SF-268 CNS. The growth in the assay on SF-295 CNS was 94.8%; in the assay with SF-539 CNS it was 87.5%; in the assay with UACC-257 melanoma it was 52.6%; with M14 melanoma, 19.3%.
Consider `C#CCOc1cccc(Nc2ncnc3c(NC(=O)C=C)cccc23)c1`, for which the growth with DU-145 prostate was -1.57% (active); in the assay with K-562 leukemia it was 5% (active); in the assay on MALME-3M melanoma, 31.3%; with MDA-MB-231 breast, 26.3%; in the assay with RXF 393 renal, -3.19% (active); in the assay with SF-268 CNS, 20.7%. Further, the growth is 53.6% in the assay with SF-295 CNS, 5.67% (active) in the assay on SF-539 CNS, 33% with UACC-257 melanoma and 19.9% with M14 melanoma.

Source of the values: PubChem BioAssay (NCI).
